Records with an inconclusive call do not appear. Values without a mark were called inactive. Activity calls are given as the source filed them. Calls come from the whole dose curve; as a rule, active = well fitted activation curve with a large enough effect in the repeat runs; inconclusive = weak or mixed curves; inactive = flat fitted curve, though single readings scatter.
assay: A CellTox Green Cytotoxicity Assay to monitor cytotoxicity in HepG2 cells - 32 hour (AID 1224883); details: CellTox Green fluorescence; series mostly up to 76.8 µM; cytotoxicity increase: at the top concentration; note: nearly all actives have a fitted effect of over 50% in size
Description: National Center for Advancing Translational Sciences [NCATS]
NIH Chemical Genomics Center [NCGC]
U.S. Environmental Protection Agency [EPA]
National Institutes of Environmental Health Sciences [NIEHS]
National Toxicology Program [NTP]
Cell-based models are critical for drug discovery. Determining the natural cytotoxic effects resulting from test compounds is an essential research activity. A CellTox Green Cytotoxicity Assay to monitor cytotoxicity in real time of continues cell culture during 40 hours of the compound treatment was used to screen Tox21 10K library compounds in HepG2 cells. CellTox Green Cytotoxicity Assay is a nonlytic, homogeneous, biofluorescent method to measure cytotoxicity in cell culture after experimental manipulation. The assay system uses a proprietary asymmetric cyanine dye that is excluded from viable cells but preferentially stains the dead cell's DNA. […] Viable cells produce no appreciable increases in fluorescence. Therefore, the fluorescence signal produced by the binding interaction with dead cell DNA is proportional to cytotoxicity.
The mixture of HepG2 cell suspension and reagents were dispensed at 600cells/6 ul/well in 1536-well tissue culture treated black solid bottom plates using a Multidrop dispenser. After the assay plates were incubated at a 37 C/5% CO2 incubator for 5 hours, 23 nL of compounds dissolved in DMSO, positive and negative controls was transferred to the assay plate by a pintool work station. The plates were incubated at 37 C for 40 hours. The fluorescence intensity were measured at 0h, 8h, 16h, 24h, 32h and 40h time points using ViewLux plate reader during compound treatment.
% is set by controls: 0 for no effect and ±100 for the full control effect; potency is the fitted concentration of half-maximal effect.

SMILES	cytotoxicity increase	Potency
C/C(=N\O)[C@@H](C)NCC(C)(C)CN[C@H](C)/C(C)=N/O	-6.4% [at 35.3 µM]	–
NC(=O)NS(=O)(=O)c1ccc(Cl)cc1	-7.38% [at 35.3 µM]	–
CC(C)=CCCC(C)CCOC=O (stereo not given)	-3.78%	–
CO[Si](C)(C)OC	-3.54%	–
O=C(O)CN(CCN(CC(=O)O)CC(=O)O)CCN(CC(=O)O)CC(=O)O	22% [at 15.8 µM]	–
COc1ccccc1OCC(O)COC(N)=O (stereo not given)	-17.2% [at 35.3 µM]	–
CCCNC(C)(C)COC(=O)c1ccccc1	-8.19% [at 35.3 µM]	–
Cc1c(C(=O)NCCO)[n+](=O)c2ccccc2n1[O-]	-3.6% [at 35.3 µM]	–
CC(=O)N[C@@H](CC(C)C)C(=O)O	2.69% [at 35.3 µM]	–
COC(=O)/C=C(/C)N	2.19% [at 35.3 µM]	–
C=C(C)C(=O)OCCOP(=O)(O)O	-7.21%	–
CCOC(=O)CS	-13.9%	–
CC1(O)CSC(C)(O)CS1 (stereo not given)	-0.0797%	–
CC(C)(C)c1ccc(OC(=O)c2ccccc2O)cc1	-1.5%	–
CCCOc1ccc2c(c1)CC[C@@H]1[C@@H]2CC[C@]2(C)C(OC)CC[C@@H]12 (stereo not given in full)	-6.79% [at 35.3 µM]	–
CC(C)C1=CC2=CC[C@@H]3[C@](C)(CCC[C@@]3(C)C(=O)O)[C@H]2CC1	14.9%	–
CCOC(=O)C(Br)c1ccccc1 (stereo not given)	0.573%	–
CCCCNc1ccc(C(=O)OCCN(CC)CC)cc1	3.55% [at 35.3 µM]	–
CN1C(=O)CC(c2ccccc2)C1=O (stereo not given)	-23.5% [at 35.3 µM]	–
CCCc1c2oc(C(=O)O)cc(=O)c2cc2c(=O)cc(C(=O)O)n(CC)c12	2.89% [at 35.3 µM]	–

SMILES	cytotoxicity increase	Potency
CC(=O)OC(C)OC(C)=O	5.96%	–
COC(=O)C(C)O (stereo not given)	-0.766%	–
OCC(CBr)(CBr)CBr	-8.68%	–
CC(C)c1ccccc1	-4.64%	–
CO[C@@]1(NC(=O)CSCC#N)C(=O)N2C(C(=O)O)=C(CSc3nnnn3C)CS[C@@H]21	-10.6% [at 35.3 µM]	–
CC(C)NCC(O)COc1ccc(CCOCC2CC2)cc1 (stereo not given)	15.5% [at 35.3 µM]	–
COc1ccc(S(=O)(=O)Nc2nnc(CC(C)C)s2)cc1	-11.5% [at 35.3 µM]	–
COc1ccccc1N1CCN(CCCNc2cc(=O)n(C)c(=O)n2C)CC1	-3.03% [at 35.3 µM]	–
CC1(C)C(=O)N(Cl)C(=O)N1Br	-0.42%	–
C=CC1CO1 (stereo not given)	-0.707%	–
CC(C)C[C@H](NC(=O)OCC1c2ccccc2-c2ccccc21)C(=O)O	-2.33%	–
CC1=C(O)C(=O)OC1C (stereo not given)	-12.4%	–
FC(F)(F)C(Cl)(Cl)Cl	6.61%	–
C1CSCCS1	2.67%	–
CCCN(CCC)C(=O)C(CCC(=O)O)NC(=O)c1ccccc1 (stereo not given)	-3.63% [at 35.3 µM]	–
CCc1cc(Cl)c(OC)c(C(=O)NC[C@@H]2CCCN2CC)c1O	19.2% [at 35.3 µM]	–
CCCCCCCCCCCCOCCOS(=O)(=O)O	–	54.9 µM (active)
CCCCC1CCC(=O)O1 (stereo not given)	-8.46%	–
CCOc1ccc(NC(N)=O)cc1	-4.76%	–
O=C1Nc2ccc([N+](=O)[O-])cc2C1=O	-1.99%	–

From PubChem BioAssay (Tox21)
